# Laboratory results: the supplement of paper PMC12282887
# ± gives the standard deviation of the averaged measurements.
# Columns and labels:
# Assay in all cases: promoter activity interaction Z-score (Lux/OD deviation from empty-vector control); higher = stronger promoter induction by the compound
# [1] = system: E. coli BW25113 acrABp lux reporter
# Method in brief: (§1)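 Low-copy luxCDABE promoter reporters were carried by E. coli BW25113, either wild type or lacking one of three genes, grown in 40 µl LB Lennox in 384-well plates at 37°C. Each compound was run at four 1:2 dilutions in biological duplicates, with OD600 and luminescence read every 30 min for 12 h. Integration used 0–8 h for wild type and 1–9 h for deletion strains, and wells under 10% of the median growth value were removed. Luminescence normalised to growth was fitted against a control, and the Z-transformed residual is the score.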
# [2] = system: E. coli BW25113 marRABp lux reporter
# Method in brief: as §1
# [3] = system: E. coli BW25113 micFp lux reporter
# Method in brief: as §1
# [4] = system: E. coli BW25113 ompFp lux reporter
# Method in brief: as §1
# [5] = system: E. coli BW25113 robp lux reporter
# Method in brief: as §1
# [6] = system: E. coli BW25113 soxSp lux reporter
# Method in brief: as §1
# [7] = system: E. coli BW25113 tolCp lux reporter
# Method in brief: as §1
# [8] = 0.0054 µg/ml, genetic background: wild type
# [9] = 0.0054 µg/ml, genetic background: ΔmarA
# [10] = 0.0054 µg/ml, genetic background: Δrob
# [11] = 0.0054 µg/ml, genetic background: ΔsoxS
# [12] = 0.011 µg/ml, genetic background: wild type
# [13] = 0.011 µg/ml, genetic background: ΔmarA
# [14] = 0.011 µg/ml, genetic background: Δrob
# [15] = 0.011 µg/ml, genetic background: ΔsoxS
# [16] = 0.022 µg/ml, genetic background: wild type
# [17] = 0.022 µg/ml, genetic background: ΔmarA
# [18] = 0.022 µg/ml, genetic background: Δrob
# [19] = 0.022 µg/ml, genetic background: ΔsoxS
# [20] = 0.044 µg/ml, genetic background: wild type
structure (smiles),measurement,setting,value
C[C@H]1[C@H](NC(=O)/C(=N\OC(C)(C)C(=O)O)c2csc(N)n2)C(=O)N1S(=O)(=O)O [Aztreonam],promoter activity interaction Z-score,[1]; [8],-0.253 ± 0.084
same,promoter activity interaction Z-score,[1]; [9],-0.209 ± 1.9
same,promoter activity interaction Z-score,[1]; [10],-0.333 ± 0.022
same,promoter activity interaction Z-score,[1]; [11],-0.321 ± 0.053
same,promoter activity interaction Z-score,[1]; [12],0.0466 ± 0.11
same,promoter activity interaction Z-score,[1]; [13],1.29 ± 1.5
same,promoter activity interaction Z-score,[1]; [14],-0.509 ± 0.068
same,promoter activity interaction Z-score,[1]; [15],-0.163 ± 0.42
same,promoter activity interaction Z-score,[1]; [16],-0.332 ± 0.23
same,promoter activity interaction Z-score,[1]; [17],0.66 ± 1.8
same,promoter activity interaction Z-score,[1]; [18],-0.535 ± 0.26
same,promoter activity interaction Z-score,[1]; [19],-0.424 ± 0.41
same,promoter activity interaction Z-score,[2]; [8],-0.108 ± 0.36
same,promoter activity interaction Z-score,[2]; [9],0.583 ± 0.95
same,promoter activity interaction Z-score,[2]; [10],-0.202 ± 0.19
same,promoter activity interaction Z-score,[2]; [11],-0.188 ± 0.0033
same,promoter activity interaction Z-score,[2]; [12],0.0506 ± 0.094
same,promoter activity interaction Z-score,[2]; [13],-0.139 ± 0.26
same,promoter activity interaction Z-score,[2]; [14],-0.0608 ± 0.52
same,promoter activity interaction Z-score,[2]; [15],-0.218 ± 0.047
same,promoter activity interaction Z-score,[2]; [16],0.0487 ± 0.33
same,promoter activity interaction Z-score,[2]; [17],0.0272 ± 0.41
same,promoter activity interaction Z-score,[2]; [18],-0.0627 ± 0.18
same,promoter activity interaction Z-score,[2]; [19],-0.214 ± 0.088
same,promoter activity interaction Z-score,[3]; [8],-0.16 ± 0.07
same,promoter activity interaction Z-score,[3]; [9],0.09 ± 0.019
same,promoter activity interaction Z-score,[3]; [10],-0.0804 ± 0.089
same,promoter activity interaction Z-score,[3]; [11],-0.271 ± 0.15
same,promoter activity interaction Z-score,[3]; [12],0.0711 ± 0.15
same,promoter activity interaction Z-score,[3]; [13],0.045 ± 0.1
same,promoter activity interaction Z-score,[3]; [14],-0.174 ± 0.022
same,promoter activity interaction Z-score,[3]; [15],0.375 ± 0.11
same,promoter activity interaction Z-score,[3]; [16],-0.368 ± 0.07
same,promoter activity interaction Z-score,[3]; [17],0.0282 ± 0.096
same,promoter activity interaction Z-score,[3]; [18],-0.184 ± 0.33
same,promoter activity interaction Z-score,[3]; [19],-0.331 ± 0.2
same,promoter activity interaction Z-score,[4]; [8],0.304 ± 0.71
same,promoter activity interaction Z-score,[4]; [9],1.01 ± 0.48
same,promoter activity interaction Z-score,[4]; [10],0.73 ± 0.63
same,promoter activity interaction Z-score,[4]; [11],-0.689 ± 0.21
same,promoter activity interaction Z-score,[4]; [12],0.141 ± 0.14
same,promoter activity interaction Z-score,[4]; [13],1.02 ± 0.8
same,promoter activity interaction Z-score,[4]; [14],-0.364 ± 0.87
same,promoter activity interaction Z-score,[4]; [15],0.129 ± 0.2
same,promoter activity interaction Z-score,[4]; [16],-0.19 ± 0.57
same,promoter activity interaction Z-score,[4]; [17],1.43 ± 0.23
same,promoter activity interaction Z-score,[4]; [18],-0.565 ± 1.7
same,promoter activity interaction Z-score,[4]; [19],-0.303 ± 0.73
same,promoter activity interaction Z-score,[5]; [8],-0.543 ± 0.46
same,promoter activity interaction Z-score,[5]; [9],1.13 ± 0.88
same,promoter activity interaction Z-score,[5]; [10],-0.203 ± 0.46
same,promoter activity interaction Z-score,[5]; [11],-1.41 ± 0.17
same,promoter activity interaction Z-score,[5]; [12],0.385 ± 0.037
same,promoter activity interaction Z-score,[5]; [13],1.33 ± 2
same,promoter activity interaction Z-score,[5]; [14],-0.405 ± 0.69
same,promoter activity interaction Z-score,[5]; [15],-0.722 ± 0.24
same,promoter activity interaction Z-score,[5]; [16],-0.69 ± 0.072
same,promoter activity interaction Z-score,[5]; [17],-0.124 ± 0.43
same,promoter activity interaction Z-score,[5]; [18],-1.16 ± 1.2
same,promoter activity interaction Z-score,[5]; [19],-1.07 ± 0.27
same,promoter activity interaction Z-score,[6]; [8],0.278 ± 0.064
same,promoter activity interaction Z-score,[6]; [9],0.333 ± 0.11
same,promoter activity interaction Z-score,[6]; [10],-0.00514 ± 0.076
same,promoter activity interaction Z-score,[6]; [11],-0.126 ± 0.11
same,promoter activity interaction Z-score,[6]; [12],0.305 ± 0.13
same,promoter activity interaction Z-score,[6]; [13],0.172 ± 0.0071
same,promoter activity interaction Z-score,[6]; [14],-0.21 ± 0.25
same,promoter activity interaction Z-score,[6]; [15],0.164 ± 0.46
same,promoter activity interaction Z-score,[6]; [16],0.0318 ± 0.13
same,promoter activity interaction Z-score,[6]; [17],0.1912 ± 0.0014
same,promoter activity interaction Z-score,[6]; [18],-0.194 ± 0.19
same,promoter activity interaction Z-score,[6]; [19],-0.106 ± 0.33
same,promoter activity interaction Z-score,[6]; [20],-0.0693 ± 0.29
same,promoter activity interaction Z-score,[7]; [8],-0.174 ± 0.12
same,promoter activity interaction Z-score,[7]; [9],0.0726 ± 0.53
same,promoter activity interaction Z-score,[7]; [10],-0.67 ± 1.8
same,promoter activity interaction Z-score,[7]; [11],-1.94 ± 0.062
same,promoter activity interaction Z-score,[7]; [12],0.647 ± 0.59
same,promoter activity interaction Z-score,[7]; [13],-0.497 ± 0.27
same,promoter activity interaction Z-score,[7]; [14],-0.241 ± 1
same,promoter activity interaction Z-score,[7]; [15],-0.196 ± 0.045
same,promoter activity interaction Z-score,[7]; [16],0.105 ± 0.69
same,promoter activity interaction Z-score,[7]; [17],-0.22 ± 1.1
same,promoter activity interaction Z-score,[7]; [18],1.61 ± 1
same,promoter activity interaction Z-score,[7]; [19],-0.251 ± 0.32
same,promoter activity interaction Z-score,[7]; [20],-1.04
